Experimental data reported in PubChem BioAssay (EPA / NIEHS).
Inconclusive results are not listed. The source made the active and inactive calls. How the source made its calls, unless noted: active means hit-call score of the fitted dose curve at least 0.9, where 1 is the maximum; inconclusive means response in the unintended direction; inactive means score below 0.9.

test: CEETOX_H295R_TESTO: CeeTox H295R High-throughput Steroidogenesis Assay for Testosterone (TESTO) (AID 2283457; active means hit-call score of the fitted dose curve at least 0.9, where 1 is the maximum; inactive means score below 0.9;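 on AC50: cells exposed to chemicals for 48 h before medium collection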); details: actives raise or lower the signal
Outline: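 H295R human adrenal cells in DMEM/F12 with ITS+ and Nu-Serum, exposed to chemicals for 48 h. Testosterone in medium measured by MTBE extraction, reverse-phase HPLC-MS/MS; bidirectional fit versus DMSO baseline. MTT viability checked in same wells.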

Row | Compound | outcome | AC50
1 | C1=CCCC1 | inactive | –
2 | Oc1ccc(Cl)cc1Cc1cc(Cl)ccc1O | inactive | –
3 | CO[Si](CCC1CCC2OC2C1)(OC)OC (stereo unspecified) | inactive | –
4 | C=COCCCC | inactive | –
5 | CCCCC/C=C\CCC=O | inactive | –
6 | COCc1c(C(C)C)nc(C(C)C)c(/C=C/[C@@H](O)C[C@@H](O)CC(=O)O)c1-c1ccc(F)cc1 | – | 0.0187 µM (active)
7 | CCCCNc1ccc(NCCCC)c2c1C(=O)c1ccccc1C2=O | inactive | –
8 | COc1ccc2nc(N)sc2c1 | inactive | –

test: ATG_XTT_Cytotoxicity: Cytotoxicity Assessment in the Attagene TRANS-FACTORIAL HepG2 Assay (AID 2283584); details: not given;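 on AC50: cells exposed to compound for 24 h before reading; active means loss of viability signal versus DMSO baseline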
Outline: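 HepG2 human liver cells, transiently transfected with multiple GAL4-UAS reporter units, were dosed and read at 24 h by XTT as cell number. Loss of signal was fitted relative to DMSO negative control baseline.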

Row | Compound | outcome | AC50
9 | C1=CCCC1 | inactive | –
10 | Oc1ccc(Cl)cc1Cc1cc(Cl)ccc1O | – | 27 µM (active)
11 | OCCCS | inactive | –
12 | CC1(C)O[C@@H]2C[C@H]3[C@@H]4C[C@H](F)C5=CC(=O)C=C[C@]5(C)[C@@]4(F)[C@@H](O)C[C@]3(C)[C@]2(C(=O)CO)O1 | inactive | –
13 | O=[N+]([O-])c1ccc(CO)cc1 | inactive | –
14 | CO[Si](CCC1CCC2OC2C1)(OC)OC (stereo unspecified) | inactive | –
15 | CCOC(=O)[C@H](C)O | inactive | –
16 | O=S(=O)(O)c1cc(S(=O)(=O)O)c2ccc3c(S(=O)(=O)O)cc(S(=O)(=O)O)c4ccc1c2c43 | inactive | –
17 | O=CC1CC1 | inactive | –
18 | CC(=O)OCc1ccco1 | inactive | –
19 | O=C1CCC(=O)N1Cl | inactive | –
20 | CCc1c(C(=O)O)c(=O)cnn1-c1ccc(Cl)cc1 | inactive | –
21 | NC(=O)C1CO1 (stereo unspecified) | inactive | –
22 | C=COCCCC | inactive | –
23 | Clc1nc2ccccc2s1 | inactive | –
24 | CCCCCCCC(C)=O | inactive | –
25 | O=C(O)CCCC[C@@H]1SC[C@@H]2NC(=O)N[C@@H]21 | inactive | –
26 | CCCCCCCC[N+](C)(CCCCCCCC)CCCCCCCC | – | 9.48 µM (active)
